Pf growth 48h = P. falciparum growth inhibition at 48 hours (one generation); P. falciparum luciferase growth in erythrocytes, 48 h; Potency, µM (top dose mostly 28.7 µM), actives largely listed as inhibitors; 310,000 tested, 5.9% active; AID 504832
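Read-out is firefly luciferase luminescence from an integrated reporter in P. falciparum, so falling signal marks reduced parasite growth. Infected erythrocytes were at 2% hematocrit and 0.1% parasitemia (final) in Albumax-supplemented RPMI 1640.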
Lassa entry inh = blocks Lassa virus binding to or entry into cells. Lassa virus pseudotype entry inhibition, cell reporter. Potency, µM (series often up to 37.9 µM), hits mostly inhibitors. 300,000 tested, 1.2% active. AID 540256; calls by dose curve; tested in HEK293 cells; note: nearly all actives have a fitted effect of over 50% in size
Pf growth 96h = P. falciparum growth inhibition at 96 hours; P. falciparum luciferase reporter growth, 96 h; Potency, µM (top dose mostly 28.7 µM), actives largely listed as inhibitors; 320,000 tested, 6.9% active
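Readout is luminescence from an integrated firefly luciferase in P. falciparum. Red cells, 2% hematocrit and 0.05% parasitemia final, were cultured with compound through two parasite generations (96 hours) at 37 C, 5% CO2.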
Marburg entry inh = blocks Marburg virus binding to or entry into cells; Marburg virus pseudotyped entry inhibition, cell reporter; Potency, µM (doses to about 37.8 µM), most hits filed as inhibitors; 300,000 tested, 1.8% active; AID 540276; calls by dose curve; tested in HEK293 cells
HCMV inh = human cytomegalovirus inhibition. HFF cells, HCMV-luciferase reporter, 72 h; active compounds read low. activity change, negative = inhibition, % at 57.5 µM. 410,000 tested, 4.5% active. AID 1259415; in the data active = activity change below about -60%; inconclusive = no clear call, values can overlap the other calls; inactive = above about -39%
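Compounds were evaluated in HFFs infected with an HCMV luciferase reporter virus (MOI 1 PFU/cell). Luciferase in lysates collected 72 h post infection served as the replication measure.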
HCV inhibitor = HCV inhibition. Huh7.5.1 HCVcc-Cre infection, luciferase reporter, 44 h. Potency, µM (series often up to 41.8 µM), most hits filed as inhibitors. 340,000 tested, 3.4% active
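Seed cells (1,000/well) for 4 h; treat with compound and infect with HCVcc-Cre, moi about 0.5. Incubate 44 h, then detect luciferase activity.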
A number is an active result; – = inactive; ? = inconclusive; · = not tested or not shown; [ ] = remark or other dose. Hits are enriched below; roughly 14% of the tested compounds scored in any of these assays. Unless noted, calls come from the whole dose curve; as a rule, active = well fitted inhibition curve with a large enough effect; inconclusive = small, poorly fitted or top-dose-only effect, or another doubt; inactive = no such curve, though single readings can be large or run the other way.

SMILES	Pf growth 48h	Lassa entry inh	Pf growth 96h	Marburg entry inh	HCMV inh	HCV inhibitor
COc1ccc(S(=O)(=O)N2CCC(C(=O)Nc3cc(Cl)ccc3N3CCOCC3)CC2)cc1OC	?	–	?	–	–	?
CC1(C)Cc2cccc(OCC(=O)N3CCN(c4ccc(F)cc4)CC3)c2O1	11.7µM	–	?	?	–	–
CC1(C)CC(NC(=O)c2cc(S(=O)(=O)N3CCOCC3)c(Cl)cc2Cl)CC(C)(C)N1	–	?	?	–	–	–
COc1cc(S(=O)(=O)N(Cc2cccnc2)Cc2cccc(OC)c2OC)ccc1-n1cnnn1	?	–	?	–	–	–
O=C1C=C(c2ccccc2)C(O)(c2ccccc2)C1 (stereo not given)	–	–	–	–	–	?
Cc1nn(-c2ccccc2)c2[nH]c(=O)c(CNCc3ccc4c(c3)OCO4)cc12	4.65µM	–	–	?	–	–
Cc1occc1-c1nnc(SCC(=O)N2CCN(c3ccccc3F)CC2)n1C	–	–	3.7µM	–	–	–[0.335 µM]
O=C(Nc1ccccc1)c1ccc(N2CCN(c3ccccc3)CC2)c(S(=O)(=O)N2CCOCC2)c1	·	–	4.1µM	–	–	–
CCCCN(Cc1ccccc1)S(=O)(=O)c1cc(Br)cc2c1N(C(C)=O)C(C)C2 (stereo not given)	11.7µM	?	·	?	-64.7	5.01µM
Clc1cccc(CSc2ccc(-c3cccs3)nn2)c1	·	?	·	·	–	·
O=C(CCN1C(=O)c2ccccc2S1(=O)=O)Nc1ccc(Cl)cc1	–	–	–	–	-78	–
CCOC(=O)c1nc(C)nc(Sc2n[nH]c(-c3ccccc3)n2)c1C	10.4µM	·	?	·	–	–
CC1(C)S[C@@H]2[C@H](NC(=O)COc3ccccc3)C(=O)N2C1C(=O)OCc1cc2ccccc2n1S(=O)(=O)c1ccccc1 (stereo not given in full)	–	·	13.1µM	·	·	·
CC(=O)N1c2ccccc2N(Cc2ccc(C)cc2C)C(=O)C1(C)C	·	·	1.65µM	·	–	?
Cc1nn2c(COc3ccc(NC(=O)c4ccccc4)cc3)nnc2c2ccccc12	?	–	6.57µM	–	–	?
Cc1ccc(Cc2c(C3CCCCC3)nc3cc(C)c(Br)c(C)n23)cc1	·	·	·	·	–	·
CCOC(=O)[C@]12CCC=C1N(Cc1ccco1)C(=O)[C@H](CC(=O)NCc1ccc(OC)c(OC)c1)C2	·	·	·	·	–	·
COC(C(=O)Nc1ccc(S(=O)(=O)Nc2cccc3ccccc23)cc1)c1ccccc1 (stereo not given)	–	?	–	–	-88	–
COc1cccc(C(=O)NCc2cn3ccccc3n2)c1	·	–	·	–	–	·
CSc1ncc2[nH]c(C(O)c3ccccc3)nc2n1 (stereo not given)	·	?	·	?	–	?
CCC12C=C(C=Cc3ccccc3)C(CC)(C1)C(c1ccccc1)CC2=O (stereo not given)	·	·	·	–	·	·
c1ccc(-c2nc(-c3ccccn3)no2)cc1	–	?	–	?	–	–
O=S(=O)(c1ccc(Cl)cc1)N1CCN(C(=S)Nc2ccc(F)c(Cl)c2)CC1	0.66µM	?	–	?	-62	–
O=C(COC(=O)c1cccc(F)c1)Nc1ccc(Cl)cn1	·	·	·	·	-99.3	–
O=C(CN1C(=O)NC2(CCCCCC2)C1=O)c1ccc(Cl)cc1	?	·	–	·	–	–
SMILES	Pf growth 48h	Lassa entry inh	Pf growth 96h	Marburg entry inh	HCMV inh	HCV inhibitor
O=C1COc2ccc(-c3csc(NCC4CCCO4)n3)cc2N1 (stereo not given)	·	?	15µM	–	–	?
COc1ccc(C(C(=O)NC2CCCC2)n2c(-c3cccs3)nc3ccccc32)cc1 (stereo not given)	·	·	·	·	–	·
O=C(Cn1ncc2c(Cl)cccc21)NCc1cccc(Cl)c1	·	–	·	–	–	·
Cc1ccccc1C(=O)Nc1ccccc1NC(=O)c1ccccc1Br	?	–	–	–	–	–
CN(C)S(=O)(=O)c1ccc(/C(O)=C2/C(=O)C(=O)N(Cc3cccnc3)C2c2ccco2)cc1 (stereo not given)	–	–	8.28µM	–	-67.4	–
COC(=O)c1c(-c2cccs2)csc1NC(=O)c1ccc(Cl)cc1	·	?	·	–	–	·
O=C(NNc1ccc([N+](=O)[O-])cc1)c1ccccc1Cl	–	·	–	·	-86	–
COc1ccc(N2CCN(C(=O)c3cn(C)c4ccc(S(=O)(=O)N(C)C5CCCCC5)cc4c3=O)CC2)cc1	·	–	·	–	–	·
Cc1ccc(F)cc1C(=O)N1CCCC(c2cc(C(=O)NCc3ccccc3)no2)C1 (stereo not given)	·	·	·	·	–	·
Cc1ccc(F)cc1NC(=O)CSCc1nc2sc(C)c(C)c2c(=O)[nH]1	–	–	–	–	–	–
CCOc1ncccc1C(=O)Nc1ccc(C)c(S(=O)(=O)N2CCCCCC2)c1	13µM	·	?	·	–	14µM
CCn1nnc2cc(C(=O)Nc3ccc(C)c(Cl)c3)ccc21	·	–	·	·	–	·
O=C(CNc1cccc(F)c1)Nc1cccc(S(=O)(=O)N2CCCCC2)c1	–	–	–	–	–	?
C[C@H]1C=C(C(=O)NCc2nc3ccccc3[nH]2)O[C@@H](OCCCCO)C1	·	·	·	·	–	–
COc1cc(/C=C/C(=O)Nc2ccc(C)cc2)cc(OC)c1OC	–	?	?	–	–	?
CCC1=C(OC(=O)N(CC)CC)N2C(=O)OC(=NCCc3c[nH]c4ccccc34)[C@]2(C)[C@H]2C1=CC[C@H]1C(=O)NC(=O)[C@H]12	12µM	·	?	·	–	–
CCCN1CCC(N2CCN(c3ccc([N+](=O)[O-])cc3)CC2)CC1	?	·	5.9µM	·	–	–
CCO[C@H]1OC(C(=O)NCc2nc3ccccc3[nH]2)=C[C@@H](c2ccc(C(F)(F)F)cc2)[C@@H]1CCCO	?	·	1.5µM	·	–	–
COCCNC(=O)C(Cc1c[nH]c2ccccc12)NC(=O)OCc1ccccc1 (stereo not given)	–	–	–	–	–	–
CCc1nc2c(OCc3ccc(F)c(F)c3)cccn2c1N(C)C(=O)c1ccc(OC)cc1	·	·	·	·	–	·
Cn1c(SCC(=O)N2CCCCCC2)nc2c(c1=O)SCC2	–	·	4.65µM	·	–	–
C#Cc1cccc(Nc2nc(NCc3ccccc3OC)nc3ccsc23)c1	·	·	·	·	-79	·
O=C(CSc1ccc(Cl)cc1)N/N=C/c1ccc([N+](=O)[O-])o1	?	·	?	·	–	–
CCc1ccc(NC(=O)C(C)OC(=O)Cn2[nH]c(=O)c3ccccc3c2=O)cc1 (stereo not given)	·	·	·	·	–	·
CCOCCCN1C(=O)c2[nH]nc(-c3ccccc3O)c2C1c1ccc(CC)cc1 (stereo not given)	·	?	·	?	–	·
O=C(Nc1cccc(C(F)(F)F)c1)c1cc(-c2ccc3c(c2)OCCO3)on1	·	–	·	–	–	·
CCOc1ccc(OCC)c(NC(=O)CSc2nc3c(c(=O)n(C)c(=O)n3C)n2C(C)C)c1	4.1µM	?	3.3µM	?	-63	10µM
CN(C)S(=O)(=O)c1ccc(/C(O)=C2/C(=O)C(=O)N(Cc3cccnc3)C2c2ccncc2)cc1 (stereo not given)	–	–	·	–	–	–
COC(=O)/C(=N\OCc1ccc(C#N)cc1)c1c(C)nn(C)c1C	–	–	–	–	-100	–
